Most compounds without a hit are left out; they make up all but 1.2% or so of the library.
RGS16-Gao: regulators of human RGS16-Galphao interaction | bead-based flow cytometry RGS16-Galphao binding, fluorescence; actives lie on both sides | binding response (% of control), % at 10 µM | 220,000 tested, 0.38% active | AID 1441;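 also: Galphao activated by GDP with aluminum fluoride before binding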
RGS4-Gao reg: human RGS4-Galphao interaction regulation | P09471 | Multiplexed bead flow cytometry, RGS4-Galphao binding; actives lie on both sides | binding response (% of control), % at 10 µM | 220,000 tested, 0.33% active; in the data active = binding response below about 49% or above about 150%; inactive = in between;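 also: fluorescent Galphao activated with aluminum fluoride binding bead-coupled RGS4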
GSH fluor: GSH bead compound fluorescence profile; GSH beads flow cytometry, compound fluorescence 488/530 nm; stronger effect = higher value; fluorescence (KMESF) at 10 µM; 190,000 tested, 0.25% active; AID 1776; in the data active = fluorescence above about 89;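 also: glutathione beads carrying GST-tagged Bcl family fusion proteins plus one bare bead set; values are compound well signal with DMSO vehicle wells as background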
RGS7-Gao reg: regulators of human RGS7-Galphao interaction. binding response (% of control), % at 10 µM. P09471. 220,000 tested, 0.35% active. Multiplexed bead flow cytometry, RGS7-Galphao binding; actives lie on both sides; in the data active = binding response below about 49% or above about 150%; inconclusive = no clear call, values can overlap the other calls; inactive = in between;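 also: fluorescent Galphao held in activated GDP-AlF4 state binding bead-coupled RGS7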
Avidin bead fluor: compound fluoresces at 488/530 nm on avidin beads; fluorescence (KMESF) at 10 µM; 220,000 tested, 0.38% active; AID 1775; compound fluorescence 488/530 nm, flow cytometry; stronger effect = higher value; in the data active = fluorescence above about 47
RGS8-Gao reg: regulators of human RGS8-Galphao interaction; P09471; multiplexed bead flow cytometry, RGS8-Galphao binding; actives lie on both sides; response (percent of control binding), % at 10 µM; 220,000 tested, 0.34% active; in the data active = response below about 60% or above about 140%; inactive = in between;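 also: Galphao activated as the GDP aluminium fluoride complex binding bead-coupled RGS8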
RGS-Gao: regulators of human RGS4-Galphao interaction; shares compounds with RGS16-Gao; multiplexed bead flow cytometry, RGS–Galpha-o binding; RGS4–Galpha-o binding response, % at 10 µM; 1,600 tested, 99% active; AID 1504;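 also: fluorescently labeled Galpha-o bound to GDP with aluminium fluoride binding biotinylated RGS beads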
Target sequence (P09471 whole entry, looked up): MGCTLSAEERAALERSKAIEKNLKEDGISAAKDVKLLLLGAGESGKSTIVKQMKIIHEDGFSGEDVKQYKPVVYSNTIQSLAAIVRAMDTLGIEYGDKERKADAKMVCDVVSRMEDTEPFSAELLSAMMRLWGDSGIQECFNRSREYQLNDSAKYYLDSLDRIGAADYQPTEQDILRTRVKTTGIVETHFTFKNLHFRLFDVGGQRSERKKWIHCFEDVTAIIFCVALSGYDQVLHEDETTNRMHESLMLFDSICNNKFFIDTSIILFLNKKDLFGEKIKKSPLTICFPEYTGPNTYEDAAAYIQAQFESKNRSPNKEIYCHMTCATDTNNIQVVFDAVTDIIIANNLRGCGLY
Target sequence (P49798 whole entry, looked up): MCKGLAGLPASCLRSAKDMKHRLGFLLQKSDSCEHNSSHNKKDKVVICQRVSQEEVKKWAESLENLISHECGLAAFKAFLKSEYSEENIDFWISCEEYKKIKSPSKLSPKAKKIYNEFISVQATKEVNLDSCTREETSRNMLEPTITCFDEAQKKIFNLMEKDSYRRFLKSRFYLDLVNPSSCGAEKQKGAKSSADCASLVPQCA
Avidin counter: counter-screen: compounds disrupting biotin binding to avidin beads | 1,700 tested, under 10 active | inhibition, % at 10 µM | shares compounds with RGS16-Gao | streptavidin beads, fluorescein-biotin binding, flow cytometry;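 active = inhibition above 50%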;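 also: median green fluorescence of gated singlet beads compared with DMSO control wells; 0% = DMSO wells and 100% = complete loss of bead fluorescence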
RGS8-Gao confirm: confirmation of regulators of human RGS8-Galphao interaction; shares compounds with RGS16-Gao; bead-based flow cytometry RGS8-Galphao binding, fluorescence; actives lie on both sides; binding response (% of control), % at 10 µM; 1,700 tested, 3% active; in the data active = binding response below about 72% or above about 130%; inactive = in between;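 also: Galphao activated as GDP AlF4 complex before binding bead RGS8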
RGS7-Gao single: confirmation of regulators of human RGS7-Galphao interaction; shares compounds with RGS16-Gao; bead-based flow cytometry RGS7-Galphao binding; actives lie on both sides; response (percent of control binding), % at 10 µM; 1,700 tested, 7.8% active; in the data active = response below about 75% or above about 130%; inactive = in between;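 also: fluorescent Galphao activated with GDP and aluminum fluoride binding bead-coupled RGS7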
RGS16-Gao conf: confirmation of regulators of human RGS16-Galphao interaction; response (% of control binding), % at 10 µM; 1,700 tested, 4% active; bead-based flow cytometry, RGS16-Galphao binding; actives lie on both sides; shares compounds with RGS16-Gao; in the data active = response below about 74% or above about 130%; inactive = in between;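 also: Galphao activated as the GDP aluminium fluoride complex binding bead-coupled RGS16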
RGS4-Gao single: RGS4-Galphao interaction regulation, single point confirmation | binding response (% of control), % at 10 µM | shares compounds with RGS16-Gao | RGS4-Galphao binding, multiplexed bead flow cytometry; actives lie on both sides | 1,700 tested, 4% active; in the data active = binding response below about 74% or above about 130%; inactive = in between
RGS19-Gao single: confirmation of regulators of human RGS19-Galphao interaction; 1,700 tested, 5% active; shares compounds with RGS16-Gao; bead-based flow cytometry RGS19-Galphao binding; actives lie on both sides; response (percent of control binding), % at 10 µM; in the data active = response below about 50% or above about 160%; inactive = in between;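 also: 100% = no compound control and 0% = blank background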
Numbers without * were called inactive; ? = inconclusive; · = not tested or not shown; [ ] = dose if it differs, or a comment. Unless noted, no rule for the calls is given here.

SMILES	RGS16-Gao	RGS4-Gao reg	GSH fluor	RGS7-Gao reg	Avidin bead fluor	RGS8-Gao reg	RGS-Gao	Avidin counter	RGS8-Gao confirm	RGS7-Gao single	RGS16-Gao conf	RGS4-Gao single	RGS19-Gao single
Cc1cccc(CSCc2ccc(C(=O)NCC3CCCO3)o2)c1 (stereo unspecified)	101	99	20	99	11	100	·	·	·	·	·	·	·
Cc1cc(C)c(S(=O)(=O)Nc2ccc(O)cc2)c(C)c1	293	126	15	118	7	141*[activator]	126*	0	100	99	101	101	99
CCOc1ccc(C2=Nn3c(nnc3-c3ccccc3OC)SC2)cc1	99	99	11	100	10	99	·	·	·	·	·	·	·
CC1=C(C(=O)Nc2ccc(C)cc2)C(c2cccs2)NC(=S)N1 (stereo unspecified)	49	54	15	46*	7	67	54*	-2	110	105	112	104	118
O=S(=O)(Nc1cccc(-c2nc3cccnc3s2)c1)c1ccc2c(c1)CCCC2	101	104	17	105	5	103	·	·	·	·	·	·	·
COCCn1c(C)cc(/C=C2/SC(=O)N(C(C)C(=O)OC)C2=O)c1C (stereo unspecified)	225*[activator]	222*[activator]	·	?	129*	107	·	1	100	96	97	97	91
S=C(NCc1ccco1)Nc1ccc(Oc2ccc(Cl)cc2)cc1	-20*	-37*	·	?	-2	14*	·	-2	101	96	98	97	98
COC(=O)CNC(=O)COC(=O)c1cc(Cl)cc(Cl)c1N	100	100	22	102	31	98	·	·	·	·	·	·	·
Cc1cc(C)cc(C(=O)NCC(=O)OCc2c(C)noc2C)c1	1.9*	16*	10	-0.1*	-5	15*	·	1	101	102	100	98	102
CCOCC(=O)Nc1cc(C(=O)OC)cc(C(=O)OC)c1	203*[activator]	110	6	104	2	128	110*	0	107	102	111	102	108
N#CC1=C2SCCN2C(=O)C(C#N)C12CCCCC2 (stereo unspecified)	-10*	-15*	10	-0.9*	·	13*	·	1	101	102	104	101	103
COc1cc(/C=N/NC2=NC(C)(C)Cc3ccccc32)cc(OC)c1OC	62	98	11	94	8	88	·	·	·	·	·	·	·
O=[N+]([O-])c1cc2c(cc1/C=N/n1c(-c3ccccn3)n[nH]c1=S)OCO2	-3.6*	86	2	84	6	72	86*	2	95	115	86	98	76
C=CCN1C(=O)/C(=c2\sc3nc(=O)c(Cc4ccc(OC)c(OC)c4)nn3c2=O)c2ccccc21	91	91	·	?	8	96	·	·	·	·	·	·	·
NCC(c1ccccc1)(c1ccccc1)c1ccccc1	24*	98	4	97	9	79	98*	0	102	98	102	98	103
CCCCCC(=O)Nc1cccc(C2=NOC3(C2)C[C@@H](C(N)=O)N(C(=O)CC(c2ccccc2)c2ccccc2)C3)c1 (stereo partly specified)	90	93	·	?	11	96	·	·	·	·	·	·	·

Compound activity deposited in PubChem BioAssay by NMMLSC.
